Screening data from PubChem BioAssay.
MITF primary: blocks human microphthalmia-associated transcription factor; AlphaScreen MITF homodimerization, bead proximity signal; inhibition, % at 2.6 µM; 650,000 tested, 0.91% active; AID 1259374; in the data active = inhibition above about 50%;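 note: 0% = vehicle wells with protein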
Target sequence (O75030 whole entry, looked up): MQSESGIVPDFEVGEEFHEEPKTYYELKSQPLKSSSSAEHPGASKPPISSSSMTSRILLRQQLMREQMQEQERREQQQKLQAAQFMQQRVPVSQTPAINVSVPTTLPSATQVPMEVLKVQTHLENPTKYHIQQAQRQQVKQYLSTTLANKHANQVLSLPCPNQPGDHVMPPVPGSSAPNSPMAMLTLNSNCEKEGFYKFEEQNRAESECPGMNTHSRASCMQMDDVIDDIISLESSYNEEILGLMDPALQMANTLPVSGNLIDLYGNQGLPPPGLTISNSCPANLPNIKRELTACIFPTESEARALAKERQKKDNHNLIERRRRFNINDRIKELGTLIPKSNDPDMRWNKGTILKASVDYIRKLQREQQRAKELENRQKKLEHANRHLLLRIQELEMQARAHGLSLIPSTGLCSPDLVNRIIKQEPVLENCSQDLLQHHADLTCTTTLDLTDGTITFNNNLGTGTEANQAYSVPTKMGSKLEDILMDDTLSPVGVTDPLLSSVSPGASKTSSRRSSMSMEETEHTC
TEAD-YAP block: TEAD-YAP interaction inhibition. HEK-TIYL cells, TEAD-Gal4/YAP UAS-luciferase luminescence. inhibition, % at 9.12 µM. 640,000 tested, 1.4% active. AID 1259422; in the data active = inhibition above about 32%;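 note: 0% = median of test compound wells and 100% = reference inhibitor wells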
GPR151 activ: activates the human receptor GPR151; Q8TDV0; 650,000 tested, 1% active; activation, % at 11.2 µM; PathHunter beta-arrestin GPR151 cells, luminescence; in the data active = activation above about 4.9%;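 note: 0% = median of compound wells and 100% = cells with positive control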
FBW7 act: human FBW7 E3 ligase activation, primary screen | normalized activity (activation), % at 26.1 µM | 650,000 tested, 0.13% active | AlphaScreen FBW7–phospho-cyclin E peptide binding, activator screen | AID 1259310; in the data active = normalized activity above about 1.9%;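 note: purified mutant Fbw7 with reduced substrate affinity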
MITF confirm: human MITF inhibition, confirmation; AlphaScreen MITF homodimerization, biotin/His-MITF beads; 4,700 tested, 16% active; AID 1259372; shares compounds with MITF primary; inhibition, % at 2.6 µM;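 active = inhibition above a cutoff derived from the DMSO control wells, cut at about 28% in these data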;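 note: 0% = MITF dimer wells with DMSO only; inhibitors lower the bead chemiluminescence by keeping MITF from dimerizing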
AS interf DR: optically interferes with AlphaScreen signal in dose response. 480 tested, 6% active. AID 1259373. AlphaScreen optical interference counterscreen, cell-free. shares compounds with MITF primary. IC50, µM; call rule not given here
AlphaScreen intf2: optically interferes with AlphaScreen signal | shares compounds with MITF primary | LysRS AlphaScreen counterscreen, signal interference, triplicate | inhibition, % at 2.6 µM | 4,700 tested, 7.6% active | AID 1259376;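 active = inhibition above a cutoff derived from the DMSO control wells, cut at about 30% in these data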
* hit, by the source's call; nt = no result given. This is a sample that favours compounds with a hit; in the whole collection about 3.5% have one here.

SMILES	MITF primary	TEAD-YAP block	GPR151 activ	FBW7 act	MITF confirm	AlphaScreen intf2	others
O=C(OC1CCOC1=O)c1cc(-c2ccco2)nc2ccccc12 (stereo not given)	75*	-11	0	0	76*	3	AS interf DR=>7.2
CCOC(=O)C(=O)C(C#N)c1ccccc1 (stereo not given)	83*	-1	1	0	11	19
Cc1cc(Cl)ccc1OCc1nc(-c2ccc(Cl)cc2)no1	8	-1	0	0	nt	nt
Cc1cc(NC(=O)Cn2cc([N+](=O)[O-])cn2)n(-c2ccccc2)n1	-3	-13	3	0	nt	nt
COc1ccccc1C(=O)N1CCN(Cc2ccc3ccccc3c2)CC1	45	22	0	0	nt	nt
CSc1ccccc1NC(=O)c1cc(=O)c(OCc2ccccc2)c[nH]1	7	-4	1	0	nt	nt
O=C(Nc1ccc(C(=O)Nc2ccc(C(=O)Nc3ccc(S(=O)(=O)O)c4cc(S(=O)(=O)O)cc(S(=O)(=O)O)c34)cc2)cc1)Nc1ccc(C(=O)Nc2ccc(C(=O)Nc3ccc(S(=O)(=O)O)c4cc(S(=O)(=O)O)cc(S(=O)(=O)O)c34)cc2)cc1	71*	nt	1	0	67*	7	AS interf DR=>6.5
CCCNC(=O)c1cnc(Nc2cnccn2)s1	55*	-12	-2	0	3	8
CC1=C(C(=O)OCC2CCCO2)C(c2cc([N+](=O)[O-])ccc2Cl)C2=C(CC(C)(C)CC2=O)N1 (stereo not given)	-16	-2	-1	0	nt	nt
COc1ccc(-c2cc3ccccc3n2CC(O)CNCc2ccco2)cc1 (stereo not given)	71*	-12	-1	1	2	2
Cc1nc(NCCCN2CCOCC2)c2cc(-c3ccccc3)sc2n1	55*	-13	0	0	6	6
COc1cc(CN2CCN(Cc3ccccc3C)CC2)cc(OC)c1OC	64*	-7	3	0	-7	0
CN(C)c1ccc(N=c2cc(-c3ccccc3)cc(-c3ccccc3)s2)cc1	54*	-3	-2	0	12	17
Cc1cc(C)cc(OCCCCn2cncn2)c1	61*	0	0	0	1	5
C=CCNc1c(CC)c(C)nc2ncnn12	-4	-6	0	0	nt	nt
CC1=NN(c2cccc3ccccc23)C(=O)C1	10	8	-1	-2	nt	nt
COc1cc(OC)cc(C(=O)N2CCN(Cc3ccco3)CC2)c1	59*	2	-2	0	3	16
CCc1ccc(CN2CCN(S(=O)(=O)CC)CC2)cc1	51*	-9	3	0	25	17
CCN1CCN(CCCCOc2ccccc2C=O)CC1	58*	16	-1	0	7	7
Cc1cc(C)cc(NC(=O)CCN2CCc3ccccc3C2)c1	-1	-5	-1	0	nt	nt
CCCCC(C(=O)O)N1C(=O)/C(=C\c2ccc(C)o2)SC1=S (stereo not given)	26	7	0	-1	nt	nt
CCOc1cccc(CN2CCc3nnc(C(CC(C)C)NC(C)=O)n3CC2)c1O (stereo not given)	7	5	0	0	nt	nt
O=CN1CCN(C(=O)COc2ccc(Br)cc2)CC1	-10	1	1	0	nt	nt
OC(COc1ccccc1)CN1CCN(CC(O)COc2ccccc2)CC1 (stereo not given)	-10	10	0	0	nt	nt
COc1ccc(CN2CCN(Cc3cccn3C)CC2)c(OC)c1OC	46	1	0	0	nt	nt
SMILES	MITF primary	TEAD-YAP block	GPR151 activ	FBW7 act	MITF confirm	AlphaScreen intf2	others
CC(=O)NCC(c1cccs1)S(=O)(=O)c1ccc(C)cc1 (stereo not given)	51*	-7	1	1.9*	60*	-8	AS interf DR=>6.4
COC(=O)Cc1[nH]nc2c1C1(C(=O)Nc3ccccc31)C(C#N)=C(N)O2 (stereo not given)	66*	-6	0	0	11	-2
O=c1c2c3c(sc2nc2n1CCCCC2)CCC3	71*	-26	0	0	-5	0
CC(=O)c1nn(-c2ccc([N+](=O)[O-])cc2)cc1C(=O)c1cccs1	13	-1	-1	0	nt	nt
CC(=O)NC(c1ccc(C(C)C)cc1)c1cc([N+](=O)[O-])c2cccnc2c1O (stereo not given)	7	7	0	-1	nt	nt
CCCNc1ccnc(Nc2ccccc2)n1	13	-31	1	0	nt	nt
O=C1CS(=O)(=O)C(c2ccccc2)N1c1ccccc1 (stereo not given)	72*	-2	3	0	-2	-1
COc1cc(CN2CCN(Cc3ccc(OC)c(OC)c3OC)CC2)cc(OC)c1	70*	13	0	0	-11	-5
O=C(CCCCCn1c(=S)[nH]c2ccsc2c1=O)NCC1CCCO1 (stereo not given)	16	7	-1	0	nt	nt
O=C(NCc1ccncc1)c1cnc2ccccc2n1	4	13	-1	0	nt	nt
COc1cccc(/C=N/NS(=O)(=O)c2ccc(C)cc2)c1	77*	0	1	0	-3	-7
COc1ccc(CCNC(=O)Cn2nc(-c3ccccc3)ccc2=O)cc1OC	6	0	0	0	nt	nt
O=C(c1ccc(-c2ccccc2)cc1)N1CCN(Cc2cccc(F)c2)CC1	64*	-9	-1	0	-4	3
Cc1cccc(C)c1OCCCCn1ccnc1	70*	6	0	0	-5	-4
CC(NC(=O)CCc1nnc(CCC2CCCCC2)o1)c1ccncn1 (stereo not given)	74*	-7	0	0	-1	9
Cc1ccc(NC(=O)C2(N3C(=O)CC3c3ccco3)CCCCC2)cc1 (stereo not given)	68*	-5	1	0	1	17
OCCN(Cc1ccccc1)Cc1ccccc1Cl	14	-1	0	0	nt	nt
O=C(C1CCN(Cc2ccc(F)cc2)CC1)N1CCN(Cc2ccccc2)CC1	62*	2	1	0	7	14
Nc1ccc(-c2nnn(CC(=O)Nc3ccc(F)c(Cl)c3)n2)cc1	-4	6	2	1	nt	nt
O=C(O)c1cccc(-c2cc(C(=O)O)ncc2C(=O)O)c1	57*	-1	2	-1	16	38*
CCC(=O)c1ccc(N2CCN(C(=O)c3cc(F)c(F)cc3Cl)CC2)c(F)c1	-4	-1	3	0	nt	nt
Cc1cc(OCCOCCN2CCNCC2)cc(C)c1Cl	64*	-5	0	0	4	8
COc1ccc(C2SCC(C(=O)O)N2C(C)=O)cc1OC (stereo not given)	51*	-2	0	0	11	14
N[C@H]1CCC[C@H](C(=O)Nc2cccc3c(=O)[nH]cnc23)C1	54*	3	0	0	26	11
Cc1c(F)cccc1NC(=O)COc1ccc(Cl)cc1	13	-14	0	0	nt	nt
N#Cc1cc([N+](=O)[O-])ccc1NC(=O)COC(=O)C1CC1	9	3	1	0	nt	nt
CCOC(=O)C(=CNc1ccccc1[N+](=O)[O-])C(=O)OCC	4	5	0	0	nt	nt
COC(=O)c1ccc(NC(=O)COc2cccc(C)c2C)cc1	8	7	1	0	nt	nt
CN(c1ccc(C(=O)NCc2ccccn2)cc1)S(=O)(=O)c1ccc(Cl)cc1	58*	13	1	0	-14	-3
